Data on twelve sequences can be found in PMC5700166.

Positions count from the first letter of the chain named.

Experiment in all cases: protein-binding microarray (PBM); PBM: ~300 nM protein, 6 mM HEPES pH 7.8, 80 mM KCl, 0.5 mM EDTA, 0.5 mM EGTA, 6% glycerol, 35 ng/ul poly-dIdC, 1% milk, 1 h, room temperature; Ap Aiptasia and Nv Nematostella (sea anemones) / Co Capsaspora / Aq Amphimedon (sponge) / Dm Drosophila / Hu human; RHD is the Rel homology domain; high values mean tight binding
Holding throughout (settings): dsDNA, one strand shown

The target in one test is T1, GST-Ap-NF-kB RHD (Exaiptasia pallida (Aiptasia), UniProt A0A913YAJ5 2-422).
T1 sequence: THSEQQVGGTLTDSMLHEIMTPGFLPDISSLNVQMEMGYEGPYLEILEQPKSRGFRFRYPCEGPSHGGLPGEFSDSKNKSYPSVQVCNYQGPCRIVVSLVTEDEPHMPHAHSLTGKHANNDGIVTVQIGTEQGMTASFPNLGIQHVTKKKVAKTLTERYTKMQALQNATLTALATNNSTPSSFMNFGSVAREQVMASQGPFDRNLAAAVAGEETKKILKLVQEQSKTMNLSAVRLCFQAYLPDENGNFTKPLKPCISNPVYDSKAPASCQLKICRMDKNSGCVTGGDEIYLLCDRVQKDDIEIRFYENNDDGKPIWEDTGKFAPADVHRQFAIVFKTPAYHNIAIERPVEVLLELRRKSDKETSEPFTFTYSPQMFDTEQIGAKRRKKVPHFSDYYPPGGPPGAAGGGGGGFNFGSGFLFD

For test [1], the target named is T2, GST-Nv-NF-kB (Cys allele) (Nematostella vectensis, UniProt E5G601 2-411).
T2 sequence: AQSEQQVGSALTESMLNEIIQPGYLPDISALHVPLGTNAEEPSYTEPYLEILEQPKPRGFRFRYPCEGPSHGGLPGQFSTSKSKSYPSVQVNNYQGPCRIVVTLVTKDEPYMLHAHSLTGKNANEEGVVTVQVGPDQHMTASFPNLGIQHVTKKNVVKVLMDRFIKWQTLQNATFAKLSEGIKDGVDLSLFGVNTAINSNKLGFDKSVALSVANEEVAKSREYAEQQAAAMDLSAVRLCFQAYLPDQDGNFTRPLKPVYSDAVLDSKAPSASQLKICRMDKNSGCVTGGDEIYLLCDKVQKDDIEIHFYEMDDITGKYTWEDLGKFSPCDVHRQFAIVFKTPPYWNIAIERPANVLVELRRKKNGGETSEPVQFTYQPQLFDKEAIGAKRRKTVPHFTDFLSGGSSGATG

Test [2] deals with T3, GST-Nv-NF-kB (Ser allele) (Nematostella vectensis, UniProt A7UNT2 2-411).
T3 sequence: T2 sequence with Q21R, C66S, S207N, E215Q, V217A, E225K, A268E, D399E

Another test addresses T4, GST-Co-NF-kB (Capsaspora owczarzaki, UniProt F1ARL5 200-546).
T4 sequence: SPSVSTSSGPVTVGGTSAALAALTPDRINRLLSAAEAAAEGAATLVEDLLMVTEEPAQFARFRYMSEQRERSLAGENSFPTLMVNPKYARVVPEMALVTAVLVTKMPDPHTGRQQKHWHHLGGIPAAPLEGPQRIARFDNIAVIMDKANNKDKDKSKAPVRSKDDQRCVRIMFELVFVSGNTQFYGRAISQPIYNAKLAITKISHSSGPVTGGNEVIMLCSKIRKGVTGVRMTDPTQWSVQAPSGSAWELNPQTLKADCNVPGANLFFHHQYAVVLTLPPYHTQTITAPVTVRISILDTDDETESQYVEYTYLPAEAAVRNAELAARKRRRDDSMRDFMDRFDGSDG

The target in another test is T5, GST-Dm-Relish (Drosophila melanogaster, UniProt Q94527 99-473).
T5 sequence: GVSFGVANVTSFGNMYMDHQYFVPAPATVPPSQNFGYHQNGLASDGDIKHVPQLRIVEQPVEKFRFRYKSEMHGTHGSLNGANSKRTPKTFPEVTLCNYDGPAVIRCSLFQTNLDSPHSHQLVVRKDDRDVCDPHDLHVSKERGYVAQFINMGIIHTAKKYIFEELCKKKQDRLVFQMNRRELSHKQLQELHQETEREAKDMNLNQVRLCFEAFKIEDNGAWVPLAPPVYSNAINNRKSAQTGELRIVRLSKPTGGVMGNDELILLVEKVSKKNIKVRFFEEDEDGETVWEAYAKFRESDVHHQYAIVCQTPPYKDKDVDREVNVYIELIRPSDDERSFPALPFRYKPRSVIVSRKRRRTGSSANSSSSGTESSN

The next test has as its target T6, GST-Aq-NF-kB (Amphimedon queenslandica, UniProt A9Y5G7 2-389).
T6 sequence: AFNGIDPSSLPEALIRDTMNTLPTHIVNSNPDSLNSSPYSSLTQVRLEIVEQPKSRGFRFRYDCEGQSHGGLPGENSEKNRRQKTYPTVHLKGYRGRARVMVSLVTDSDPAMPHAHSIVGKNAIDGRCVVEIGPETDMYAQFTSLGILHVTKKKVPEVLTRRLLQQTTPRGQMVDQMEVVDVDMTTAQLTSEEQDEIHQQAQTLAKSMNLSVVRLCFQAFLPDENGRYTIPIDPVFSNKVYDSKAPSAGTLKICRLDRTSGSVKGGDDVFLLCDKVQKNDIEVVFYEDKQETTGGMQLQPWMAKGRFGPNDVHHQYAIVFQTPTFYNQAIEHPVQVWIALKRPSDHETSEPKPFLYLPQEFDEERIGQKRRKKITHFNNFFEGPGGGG

A further test addresses GST-Hu-p50 (Homo sapiens, UniProt P19838 7-356).

Sequence of GST-Hu-p50 (P19838 7-356): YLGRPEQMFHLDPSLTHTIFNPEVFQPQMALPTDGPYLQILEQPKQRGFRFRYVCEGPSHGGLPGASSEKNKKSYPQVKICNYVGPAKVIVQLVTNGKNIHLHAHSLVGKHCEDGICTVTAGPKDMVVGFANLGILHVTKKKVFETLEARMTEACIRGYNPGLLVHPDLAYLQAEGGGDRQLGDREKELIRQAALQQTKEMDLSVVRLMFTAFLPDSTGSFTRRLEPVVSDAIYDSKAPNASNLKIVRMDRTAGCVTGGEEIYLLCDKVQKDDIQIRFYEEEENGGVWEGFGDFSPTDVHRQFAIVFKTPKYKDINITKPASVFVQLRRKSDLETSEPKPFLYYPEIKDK

For the sequence “CCGATTAACATCAGTACTCCCCATGATGTTAATCGGGTCTTGATTCGCTTGACGCTGCTG”, the binding signal with GST-Ap-NF-kB RHD came to 3.64 z-score; in test [1], 2.81 z-score; in test [2] it was 2.45 z-score; with GST-Co-NF-kB, 2.88 z-score; with GST-Dm-Relish it was 4.81 z-score; with GST-Aq-NF-kB it was 2.35 z-score. The sequence also registered a binding signal with GST-Hu-p50 of 2.2 z-score.
As for “CCGATTAACATCACATTTTCCCCTGATGTTAATCGGGTCTTGATTCGCTTGACGCTGCTG”, the binding signal stood at 6.76 z-score in the test with GST-Ap-NF-kB RHD; 8.07 z-score in test [1]; 10.5 z-score in test [2]; 9.7 z-score with GST-Co-NF-kB; 3.97 z-score with GST-Dm-Relish; 5.38 z-score in the test with GST-Aq-NF-kB. For the same sequence, the binding signal in the test with GST-Hu-p50 was 6.01 z-score.
As for “CCGATTAACATCAAGAACCCCCGTGATGTTAATCGGGTCTTGATTCGCTTGACGCTGCTG”, the binding signal with GST-Ap-NF-kB RHD was 6.68 z-score; in test [1] it was 4.55 z-score; in test [2], 5.31 z-score; with GST-Co-NF-kB it was 3.25 z-score; with GST-Dm-Relish, 8.39 z-score; in the test with GST-Aq-NF-kB it was 5.21 z-score. This sequence displayed a binding signal with GST-Hu-p50 of 5.41 z-score.
Turning to “CCGATTAACATCAGAGTTCCCCCTGATGTTAATCGGGTCTTGATTCGCTTGACGCTGCTG”, the binding signal came to 7.64 z-score with GST-Ap-NF-kB RHD; 7.87 z-score in test [1]; 8.12 z-score in test [2]; 8.96 z-score with GST-Co-NF-kB; 7 z-score with GST-Dm-Relish; 6.05 z-score in the test with GST-Aq-NF-kB. In the test with GST-Hu-p50, this sequence yielded a binding signal of 6.39 z-score.
Turning to “CCGATTAACATCAAGTTCCCCCCTGATGTTAATCGGGTCTTGATTCGCTTGACGCTGCTG”, the binding signal amounted to 7.37 z-score with GST-Ap-NF-kB RHD; 6.39 z-score in test [1]; 7.26 z-score in test [2]; 10.1 z-score with GST-Co-NF-kB; 6.95 z-score with GST-Dm-Relish; 6.03 z-score in the test with GST-Aq-NF-kB. Also, the binding signal with GST-Hu-p50 is 6.13 z-score.
For “CCGATTAACATCAGGGGGATGCATGATGTTAATCGGGTCTTGATTCGCTTGACGCTGCTG”, the binding signal was 4.72 z-score with GST-Ap-NF-kB RHD; 4.49 z-score in test [1]; 5.56 z-score in test [2]; 4.12 z-score with GST-Co-NF-kB; 3.39 z-score with GST-Dm-Relish; 3.86 z-score with GST-Aq-NF-kB. In the test with GST-Hu-p50, the binding signal was determined as 4.84 z-score.
Regarding “CCGATTAACATCAAATTTCCCGATGATGTTAATCGGGTCTTGATTCGCTTGACGCTGCTG”, the binding signal was 3.04 z-score in the test with GST-Ap-NF-kB RHD; 4.4 z-score in test [1]; 3.94 z-score in test [2]; 4.24 z-score with GST-Co-NF-kB; 2.2 z-score in the test with GST-Dm-Relish; 4.21 z-score with GST-Aq-NF-kB. Besides, in the test with GST-Hu-p50, the binding signal amounted to 3.9 z-score.
Consider “CCGATTAACATCAGGGGAAAATATGATGTTAATCGGGTCTTGATTCGCTTGACGCTGCTG”, for which the binding signal is 6.98 z-score with GST-Ap-NF-kB RHD; 8.57 z-score in test [1]; 11.7 z-score in test [2]; 10.2 z-score with GST-Co-NF-kB; 4.1 z-score with GST-Dm-Relish; 6.25 z-score with GST-Aq-NF-kB. For the same sequence, in the test with GST-Hu-p50, the binding signal was 6.72 z-score.
On to “CCGATTAACATCAAAAATTACCCTGATGTTAATCGGGTCTTGATTCGCTTGACGCTGCTG”, for which the binding signal with GST-Ap-NF-kB RHD is 4.2 z-score; in test [1], 7.43 z-score; in test [2], 7.03 z-score; in the test with GST-Co-NF-kB it was 4.09 z-score; in the test with GST-Dm-Relish, 6.42 z-score; with GST-Aq-NF-kB it was 6.93 z-score. For the same sequence, in the test with GST-Hu-p50, the binding signal was found to be 5.22 z-score.
Turning to “CCGATTAACATCAGGGACTGCCCTGATGTTAATCGGGTCTTGATTCGCTTGACGCTGCTG”, the binding signal in the test with GST-Ap-NF-kB RHD is 4.31 z-score; in test [1] it was 4.95 z-score; in test [2], 3.06 z-score; with GST-Co-NF-kB it was 1.04 z-score; with GST-Dm-Relish, 4.22 z-score; with GST-Aq-NF-kB, 7.19 z-score. Besides, in the test with GST-Hu-p50, the binding signal amounted to 4.14 z-score.
Consider “CCGATTAACATCAGGGGAAAAACTGATGTTAATCGGGTCTTGATTCGCTTGACGCTGCTG”, for which the binding signal is 6.41 z-score with GST-Ap-NF-kB RHD; 8.02 z-score in test [1]; 10.3 z-score in test [2]; 9.24 z-score with GST-Co-NF-kB; 9.62 z-score with GST-Dm-Relish; 6.72 z-score in the test with GST-Aq-NF-kB. In the test with GST-Hu-p50, this sequence had a binding signal of 6.32 z-score.
Consider “CCGATTAACATCAAAAAATTCCCTGATGTTAATCGGGTCTTGATTCGCTTGACGCTGCTG”, for which the binding signal was 6.84 z-score with GST-Ap-NF-kB RHD; 10.3 z-score in test [1]; 9.33 z-score in test [2]; 5.79 z-score with GST-Co-NF-kB; 8.53 z-score with GST-Dm-Relish; 8.5 z-score with GST-Aq-NF-kB. Further, the binding signal with GST-Hu-p50 was 6.48 z-score.
